# Tau fluor counter = counter-screen for tau fibril formation inhibitors; tau K18 P301L Alexa594 fluorescence, heparin fibrillization; Potency, µM (top dose mostly 57.7 µM); 0.93% of 280,000 active; further: nearly all actives have a fitted effect of over 55% in size
#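 Human tau K18 P301L (15 uM unlabeled, 0.24 uM Alexa 594-labeled) in 100 mM sodium acetate pH 7 with 20 uM heparin, 6 hr at 37 C. ThT 30 uM added, 1 hr ambient; Alexa 594 FP and total fluorescence read at 555/632 nm.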
# Coupling enz = counter-screen for Giardia aldolase inhibitors: coupling enzyme system | coupling enzyme system counterscreen, AmpLite Red fluorescence | 0.67% of 290,000 active | activity change, negative = inhibition, % at 58.2 µM, hits read low | AID 2472; in the data active means activity change below about -30%
#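 Final compound at 57.5 uM, incubated 10 min at RT with coupling enzyme reagent (glyceraldehyde-3-phosphate), then 20 min with substrate and AmpLite Red detection. Fluorescence read at 525/598 nm; tests interference with the coupling assay, not aldolase inhibition.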
# Sfp PPTase inh = Sfp phosphopantetheinyl transferase inhibition; Biochemical Sfp PPTase activity, qHTS; Q9F4F7; AID 1490; 3.5% of 310,000 active; Potency, µM, most hits filed as inhibitors;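 further: the enzyme is Sfp with the accession as filed and its product quenches rhodamine fluorescence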
#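 Fluorescence-quenching assay: 15 nM Sfp-PPTase preincubated 15 min at room temperature with compound, then 5 uM rhodamine-CoA and 12.5 uM BHQ-2-labelled YbbR peptide added. Fluorescence (ex 525/em 598 nm) read at start and after 30 min; difference gives rate.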
# Tau fibril ThT = blocks human tau fibril formation measured by thioflavin T. recombinant tau K18 P301L, heparin-induced fibrillization, ThT fluorescence. 2.1% of 270,000 active. P10636. AID 1460. Potency, µM (titrated, usually from 57.4 µM), usual class: inhibitors; further: nearly all actives have a fitted effect of over 55% in size
# Target sequence (P10636 561-689 P618L limits assumed): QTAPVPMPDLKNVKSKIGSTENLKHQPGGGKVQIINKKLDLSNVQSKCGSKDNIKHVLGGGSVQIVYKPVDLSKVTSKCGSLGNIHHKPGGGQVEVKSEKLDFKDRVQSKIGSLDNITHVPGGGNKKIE
#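 ThT emission at 510 nm, taken 1 hr after adding 30 uM dye, quantifies aggregates formed when 20 uM heparin acts on human tau K18 P301L for 6 hr at 37 C.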
# Tau FP inhib = inhibitors of human tau fibril formation. P10636. K18 P301L tau heparin fibrillization, Alexa594 FP, 6 h. Potency, µM (series often up to 57.7 µM), usual class: inhibitors. 0.39% of 280,000 active. AID 1468; further: nearly all actives have a fitted effect of over 55% in size
#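 Steps: dispense K18 P301L tau (15 uM plus 0.24 uM Alexa 594 tracer, final) in pH 7 sodium acetate; add compound; add heparin (20 uM final); incubate 6 hr, 37 C; add ThT (30 uM final); after 1 hr ambient, read FP.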
# Numbers stand for hits; - = inactive; ? = inconclusive; . = no result shown; ! = a repeat was not active; [ ] = another dose, or the depositor's remark. Hits are enriched below; roughly 5.2% of the tested compounds scored in any of these assays. Unless noted, the call rests on the fitted dose curve; in most records, active means well fitted curve in the direction sought with a large enough effect; inconclusive means small, poorly fitted or top-dose-only effect, or another doubt; inactive means no such curve, though single readings can be large; an effect the other way counts as inactive or inconclusive.
SMILES,Tau fluor counter,Coupling enz,Sfp PPTase inh,Tau fibril ThT,Tau FP inhib
O=C1NC(=Nc2ccccc2)S/C1=C/c1cccs1,-,-,-,-,-
CCOc1ccc(Br)cc1S(=O)(=O)Nc1ccc(C(=O)OCC(=O)Nc2ccc(C#N)cc2)cc1,?,-,-,-,25µM
N[C@@H](CCS(=O)O)C(=O)O,-,.,39.8µM!,-,-
Cc1ccc(N/C=C/c2onc(C)c2[N+](=O)[O-])cc1,-,-,-,0.63µM,-
O=C(NCCc1ccccc1)c1c[nH]c2ccc(S(=O)(=O)Nc3ccccc3F)cc2c1=O,?,.,.,-,13µM
Cc1nn(-c2ccccc2)c2sc(C(=O)Nc3cccc(Br)c3)cc12,?,.,.,?,7.9µM
C=C1CCC[C@]2(C)C[C@H]3OC(=O)C(CNCCN(C)C)[C@H]3CC12 (stereo partly specified),.,-,-,.,.
COc1ccc(Cl)cc1NC(=O)Cn1c(=O)n(-c2ccc(C)cc2)c(=O)c2ccc(C(=O)NCc3ccccc3Cl)cc21,-,.,.,-,?
COc1ccc2c(c1)Cc1sc(NC(=O)c3cccc(C)c3)nc1-2,15.8µM[quencher],.,.,12.6µM,-
CCOC(CNc1ncnc2sc(-c3ccccc3)cc12)OCC,.,-,-,.,.
CCOC(=O)CSc1nc(C2CC2)nc2ccccc12,-,-,89µM,-,-
CCOC(=O)NC1(NC(C)C)Oc2ccccc2O1,-,-,?,?,-
CCCCSc1nnc2c(n1)OC(C)N(C(C)=O)c1ccccc1-2 (stereo unspecified),-,.,.,-,-
CC1(C)CCC[C@@](C)([C@H]2CC[C@]3(C)[C@@H]2[C@H](O)C[C@@H]2[C@@]4(C)CC[C@H](O)C(C)(C)[C@@H]4CC[C@]23C)O1,.,-,-,.,.
COCCCNC(=O)CC(=O)N/N=C\c1ccc(SC)cc1,-[2.34 µM],-70,-,-,-[2.34 µM]
Oc1ccc2c(c1)OCC1(O)Cc3cc(O)c(O)cc3C21 (stereo unspecified),?,-,-,22.4µM,?
O=C(COc1ccccc1[N+](=O)[O-])Nc1ccccc1N1CCCC1,-,-,20µM,-,-
O=C(/C=C/Nc1ccc(Nc2ccccc2)cc1)c1cccs1,7.9µM[quencher],-,-,1.3µM,?
Cc1ccc(-c2ccc(C3C4C=CCC(C)C4C(=O)N3Cc3ccccc3)c(F)c2)cc1 (stereo unspecified),.,-,?,.,.
O=C(c1ccncc1)N1CCC2(CCCN(Cc3ccncc3)C2)CC1,.,-,-,.,.
CCc1c(C)sc(NC(=S)Nc2nc(C)cc(C)n2)c1C(=O)OC,-,-,-,-,-
CCC(c1nnnn1Cc1ccccc1)N(Cc1ccco1)Cc1cc2cc(OC)ccc2[nH]c1=O (stereo unspecified),?,-,-,?,?
C(=C\c1ccccc1)/C=N/Nc1nc2ccccc2s1,10µM[quencher],-,-,?,-
Cc1ccc(OC(=S)Nc2ccc(O)cc2)cc1,-,-,-,16µM,?
O=C1C(Cl)=C(N2CCN(Cc3ccccc3)CC2)C(=O)N1c1ccccc1,?,-,-,15.8µM,25.1µM
SMILES,Tau fluor counter,Coupling enz,Sfp PPTase inh,Tau fibril ThT,Tau FP inhib
Cc1cc(C)c[n+](C2=C([O-])c3ccccc3C(=O)/C2=N\S(=O)(=O)c2cccs2)c1,-,-,-,-,-
CC(C)[C@H](/C=C/C[Si](C)(C)C)[C@H](C)C(O)/C=C/CCCOC(=O)C(C)(C)C (stereo partly specified),.,-,-,.,.
COc1cc(C2Nc3cccc4cccc(c34)N2)cc(OC)c1OC(C)=O,?,-,-,?,-
CCCN(C(=O)CCc1nc(-c2ccccc2F)no1)c1ccc(CC)cc1,-,.,.,-,-
N#Cc1nc(-c2ccccc2)oc1NCC1CCCO1 (stereo unspecified),-,-,-,-,-
O=C(Cn1c(=O)sc2ccccc21)Nc1ccc(O)cc1,-,-,79µM,-,-
O=S(=O)(NCCc1cn2ccsc2n1)c1ccc(Cl)cc1,-,.,.,-,-
CCCCCOc1ccc(/C=c2\sc3nc(=O)c(-c4ccccc4)nn3c2=O)cc1OC,-,-,-,?,-
CCCOC(=O)c1ccc(Oc2c(-c3ccc(OC)cc3O)n[nH]c2C)cc1,10µM[quencher],-,-,-,?
COC(=O)C1=C(O)/C(=C\c2ccc(CNC(=O)C(=O)Nc3ccc(C)cc3)o2)N=C1C,-,-,12.6µM,?,-
COc1ccc2[nH]c(=O)c(CN(CC3CCCO3)C(=S)Nc3cccc(C)c3)cc2c1 (stereo unspecified),-,-,56µM,-,-
Nc1c(C(=O)NCc2ccco2)c2nc3ccccc3nc2n1CCc1ccc(F)cc1,?,-34,25µM,?,?

# Bioassay records from PubChem.
